The source made the active and inactive calls. The calls were made as follows: active = hit-call score of the fitted dose curve at least 0.9, where 1 is the maximum; inactive = score below 0.9.
Legend:
[1] = read-out: Intercellular Adhesion Molecule 1 (ICAM1), ICAM1 (gene 3383); test: BSK_BE3C_ICAM1: BioMAP Diversity Plus: BE3C Assay for Intercellular Adhesion Molecule 1 (ICAM1) Biomarker Activity (AID 2284278); conditions: primary human bronchial epithelial cells;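 also: cell-surface ICAM-1 protein level quantified by ELISA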
In short: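 Primary human bronchial epithelial cells in BE3C system, 24 h after chemical dosing; cell-surface ICAM-1 measured by ELISA relative to DMSO. Parallel SRB staining (0.1% SRB after 10% TCA fixation, read at 560 nm) assessed cytotoxicity.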

[2] = read-out: Interleukin-8 (IL8), CXCL8 (gene 3576); test: BSK_BE3C_IL8: BioMAP Diversity Plus: BE3C Assay for Interleukin-8 (IL8) Biomarker Activity (AID 2284280); conditions: primary human bronchial epithelial cells
In short: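 Primary human bronchial epithelial cells (BE3C system) exposed 24 h; IL-8 measured by ELISA and fitted in positive direction versus DMSO. Overt cytotoxicity assessed by SRB total-protein staining in parallel cultures.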

[3] = read-out: Epidermal growth factor receptor (EGFR), EGFR (gene 1956); test: BSK_BE3C_EGFR: BioMAP Diversity Plus: BE3C Assay for Epidermal growth factor receptor (EGFR) Biomarker Activity (AID 2284281); conditions: primary human bronchial epithelial cells
In short: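 Human primary bronchial epithelial cells (BE3C system) dosed with chemicals; EGFR measured by ELISA at 24 h, fitted in the positive direction relative to DMSO. Cytotoxicity tracked in parallel cultures by SRB total-protein staining.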

[4] = read-out: KRT18 (gene 3875); test: BSK_BE3C_Keratin818: BioMAP Diversity Plus: BE3C Assay for Keratin 818 Biomarker Activity (AID 2284282); conditions: primary human bronchial epithelial cells
In short: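 Primary human bronchial epithelial cells treated 24 h; Keratin 8/18 quantified by ELISA, fit relative to DMSO. Cytotoxicity tracked in parallel cultures by sulforhodamine B total-protein staining.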

[5] = read-out: Plasminogen activator inhibitor-1 (PAI1), SERPINE1 (gene 5054); test: BSK_CASM3C_PAI1: BioMAP Diversity Plus: CASM3C Assay for Plasminogen activator inhibitor-1 (PAI1) Biomarker Activity (AID 2284284); conditions: primary human coronary artery smooth muscle cells;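 also: PAI-1 protein level measured by ELISA 24 h after dosing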
[6] = read-out: Intercellular Adhesion Molecule 1 (ICAM1), ICAM1 (gene 3383); test: BSK_hDFCGF_ICAM1: BioMAP Diversity Plus: hDFCGF Assay for Intercellular Adhesion Molecule 1 (ICAM1) Biomarker Activity (AID 2284287); conditions: primary human foreskin fibroblasts
In short: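 Primary human foreskin fibroblasts (hDFCGF system) dosed with chemical; ICAM-1 quantified by ELISA at 24 h relative to DMSO. Parallel SRB total-protein staining to assess overt cytotoxicity.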

[7] = read-out: TIMP metallopeptidase inhibitor 2 (TIMP2), TIMP2 (gene 7077); test: BSK_hDFCGF_TIMP2: BioMAP Diversity Plus: hDFCGF Assay for TIMP metallopeptidase inhibitor 2 (TIMP2) Biomarker Activity (AID 2284289); conditions: primary human foreskin fibroblasts
In short: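 Primary human foreskin fibroblasts in the hDFCGF system, dosed for 24 h; TIMP-2 level measured by ELISA, fitted in the positive direction against DMSO; cytotoxicity checked in parallel by sulforhodamine B total protein staining.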

[8] = BSK_MyoF_SRB: Viability Assessment in the BioMAP Diversity Plus: MyoF Assay (AID 2284267); conditions: primary human lung fibroblasts;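 also: total protein by SRB absorbance in parallel cultures as cytotoxicity measure; cells assessed 24 h after compound addition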
In short: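 Human lung fibroblasts, 24 h after chemical dosing; total protein measured by 0.1% sulforhodamine B staining after 10% TCA fixation, read at 560 nm, fitted relative to DMSO baseline.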

[9] = IUF_NPC2c_oligodendrocyte_migration_120hr: Leibniz Research Institute for Environmental Medicine (IUF) 120-hour Neural Progenitor Cell Migration Assay for Oligodendrocyte Migration (NPC2c) (AID 2284297);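 also: O4-positive oligodendrocyte migration distance divided by radial glia migration distance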
In short: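 hNPC spheres (GW 16-19 cortex), PDL/laminin, DMEM/F12 3:1 + 1% N2, 37C. Dosing day 0–5, half feed day 3, DMSO ≤0.1%. Fixed 120 h; O4 ICC + Hoechst, HCI. Readout: mean oligodendrocyte distance from sphere edge / radial glia distance.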

[10] = IUF_NPC2a_radial_glia_migration_120hr: Leibniz Research Institute for Environmental Medicine (IUF) 120-hour Neural Progenitor Cell Migration Assay for Radial Glia Migration (NPC2a) (AID 2284298)
In short: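 Hoechst-stained nuclei imaged at 120 h; algorithm maps sphere core by densest nuclei, sets migration edge at density threshold, gives radial glia migration distance (um) per well vs DMSO. hNPC spheres (0.3 mm), PDL/laminin, DMEM/F12 3:1 + 1% N2.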

Measured: AC50

CC[Si](OC(C)=O)(OC(C)=O)OC(C)=O
not listed: [8] | [9] | [10]
inactive: all other assays above

CCCCCCCCCCCCCCCCCC(=O)OCC(CC)CCCC (stereo unspecified)
inactive: [8]

CCc1c(C)cc(N)c(CC)c1N
inactive: [8]

CN(C)C(=N)N=C(N)N
inactive: [9] | [10]

Cc1cc(C2(c3cc(C)c(O)cc3C)OS(=O)(=O)c3ccccc32)c(C)cc1O
not listed: [8] | [9] | [10]
inactive: all other assays above

NCCNCCN
not listed: [8] | [9] | [10]
inactive: all other assays above

c1ccc2c(c1)c1cccc3ccc4cccc2c4c31
inactive: [8]

N#Cc1ccc(CC(=NNC(=O)Nc2ccc(OC(F)(F)F)cc2)c2cccc(C(F)(F)F)c2)cc1
inactive: [8] | [9] | [10]

CC(C)Oc1ccccc1O
inactive: [8]

OC[C@H]1O[C@H](O[C@]2(CCl)O[C@H](CCl)[C@@H](O)[C@@H]2O)[C@H](O)[C@@H](O)[C@H]1Cl
not listed: [8] | [9] | [10]
inactive: all other assays above

Nc1cc([N+](=O)[O-])ccc1O
not listed: [8] | [9] | [10]
inactive: all other assays above

O=P(c1ccccc1)(c1ccccc1)c1ccccc1
inactive: [8]

CCCCCCCCC=O
inactive: [8]

O=C1OC2(c3cc(Br)c(O)c(Br)c3Oc3c2cc(Br)c(O)c3Br)c2c(Cl)c(Cl)c(Cl)c(Cl)c21
active: [8] 9.73 µM

C=CCOC(=O)CCC1CCCCC1
not listed: [8] | [9] | [10]
inactive: all other assays above

O=[N+]([O-])c1cc(C(F)(F)F)ccc1Cl
inactive: [8]

CC(=O)[C@H]1CC[C@H]2[C@@H]3CC=C4C[C@@H](O)CC[C@]4(C)[C@H]3CC[C@]12C
not listed: [8] | [9] | [10]
inactive: all other assays above

CC(=O)OCCC(C)CC(C)(C)C (stereo unspecified)
not listed: [8] | [9] | [10]
inactive: all other assays above

C[C@H]1C[C@@H]2[C@H]([C@@H](O)C[C@@]3(C)[C@H]2CC[C@]3(O)C(=O)CO)[C@@]2(C)C=CC(=O)C=C12
not listed: [8] | [9] | [10]
inactive: all other assays above

CC(C)(COC(=O)c1ccccc1)COC(=O)c1ccccc1
inactive: [8]

C#C[C@]1(O)CC[C@H]2[C@@H]3CCC4=Cc5oncc5C[C@]4(C)[C@H]3CC[C@@]21C
inactive: [8]

Cc1ccc2n[nH]nc2c1
inactive: [8]

CNC[C@H](O)c1cccc(O)c1
inactive: [8]

CCC(=O)OCc1ccccc1
not listed: [8] | [9] | [10]
inactive: all other assays above

OC1OC[C@@H](O)[C@H](O)[C@H]1O (stereo partly specified)
not listed: [8] | [9] | [10]
inactive: all other assays above

COc1cc(C=O)ccc1OC(=O)C(C)C
not listed: [8] | [9] | [10]
inactive: all other assays above
